Source: the supplement of paper PMC6555819

Experiments:
Assay in all cases: PBM binding z-score (relative to random genomic background probes); higher = stronger binding; sequences stand for … in GC…GCGATTGACAGCGTAGAATGAAGG
[1] = system: FXR:RXRa (NR concentration 270 nM, RXRa partner concentration 90 nM)
Summary of the method: (§1)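 Binding z-scores take random background probes as their reference. They come from custom Agilent 4×180K protein-binding microarrays incubated 1 h with ligand-free nuclear receptor dimers, with antibodies against each partner (one per run) detecting binding. Scanned fluorescence was regression-normalized.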

[2] = system: LXRa:RXRa (NR concentration 270 nM, RXRa partner concentration 90 nM)
Summary of the method: as §1

[3] = system: LXRa homodimer (NR concentration 270 nM)
Summary of the method: as §1

[4] = system: LXRb:RXRa (NR concentration 270 nM, RXRa partner concentration 90 nM)
Summary of the method: as §1

[5] = system: LXRb homodimer (NR concentration 270 nM)
Summary of the method: as §1

[6] = system: PPARa:RXRa (NR concentration 270 nM, RXRa partner concentration 90 nM)
Summary of the method: as §1

[7] = system: PPARg:RXRa (NR concentration 180 nM, RXRa partner concentration 90 nM)
Summary of the method: as §1

[8] = system: PPARg:RXRa 270nM:90nM, anti-RXR (NR concentration 270 nM, RXRa partner concentration 90 nM)
Summary of the method: as §1

[9] = system: PPARg:RXRa 30nM:10nM, anti-RXR (NR concentration 30 nM, RXRa partner concentration 10 nM)
Summary of the method: as §1

[10] = system: PPARg:RXRa 90nM:30nM, anti-RXR (NR concentration 90 nM, RXRa partner concentration 30 nM)
Summary of the method: as §1

[11] = system: PPARg:RXRa DBDmut IVT, anti-RXR (DBD mutation: RXRa K156A/R161A, NR concentration 270 nM, RXRa partner concentration 90 nM)
Summary of the method: as §1

[12] = system: PPARg:RXRa IVT, anti-PPARg (NR concentration 270 nM, RXRa partner concentration 90 nM)
Summary of the method: as §1

[13] = system: PPARg DBDmut:RXRa IVT, anti-PPARg (DBD mutation: PPARg1 K132A/R137A, NR concentration 270 nM, RXRa partner concentration 90 nM)
Summary of the method: as §1

[14] = system: PPARg DBDmut IVT, anti-PPARg (DBD mutation: PPARg1 K132A/R137A, NR concentration 270 nM)
Summary of the method: as §1

[15] = system: PPARg homodimer (NR concentration 180 nM)
Summary of the method: as §1

[16] = system: PXR:RXRa (NR concentration 270 nM, RXRa partner concentration 90 nM)
Summary of the method: as §1

[17] = system: PXR homodimer (NR concentration 270 nM)
Summary of the method: as §1

[18] = system: RARa:RXR (NR concentration 270 nM, RXRa partner concentration 90 nM)
Summary of the method: as §1

[19] = system: RARa homodimer (NR concentration 270 nM)
Summary of the method: as §1

[20] = system: RARb:RXRa (NR concentration 270 nM, RXRa partner concentration 90 nM)
Summary of the method: as §1

| Sequence | PBM binding z-score [1] | PBM binding z-score [2] | PBM binding z-score [3] | PBM binding z-score [4] | PBM binding z-score [5] | PBM binding z-score [6] | PBM binding z-score [7] | PBM binding z-score [8] | PBM binding z-score [9] | PBM binding z-score [10] | PBM binding z-score [11] | PBM binding z-score [12] | PBM binding z-score [13] | PBM binding z-score [14] | PBM binding z-score [15] | PBM binding z-score [16] | PBM binding z-score [17] | PBM binding z-score [18] | PBM binding z-score [19] | PBM binding z-score [20] |
| --- | --- | --- | --- | --- | --- | --- | --- | --- | --- | --- | --- | --- | --- | --- | --- | --- | --- | --- | --- | --- |
| AGAACGAGGGCCATGAGTTGATAGCACGGGTGGC | -0.356 | -0.437 | -0.767 | -0.687 | -0.764 | -0.163 | 0.614 | -0.0464 | -0.464 | -0.23 | 0.174 | 0.141 | -0.382 | 0.0603 | -0.217 | 0.118 | -0.232 | -0.375 | -0.362 | 0.632 |
| ATCGAAAGGTCGTGAGGTGAGGATACAGAAAGGC | 5.69 | 4.09 | 0.323 | 3.37 | 0.581 | 5.08 | 4.41 | 4.73 | 1.86 | 3.51 | 0.406 | 2.89 | 1.55 | 0.615 | 2.28 | 3.3 | 0.684 | 4.61 | 1.12 | 4.13 |
| ATCGAAAGGTCGAGGTGTGTATAGAGAAAGGGAA | 3.92 | 3.39 | 0.47 | 2.82 | 0.483 | 4.43 | 2.6 | 3.16 | 1.2 | 2.19 | 0.539 | 1.92 | 1.19 | 0.613 | 1.6 | 2.17 | 0.958 | 3.25 | 1.16 | 4.03 |
| CCTGCTGGGCCATTCAGAGGTCATTGATCATATG | 2.79 | 4.29 | 6.46 | 4.01 | 0.198 | 3.65 | 0.755 | 1.86 | 0.0618 | 1.15 | 0.632 | 1.28 | -1.02 | -0.733 | 1.68 | 4.82 | 2.03 | 4.69 | -0.506 | 3.23 |
| TAGCCTAGGTCTTTCAGGGGCCAGTATAGAAAGC | -0.49 | -0.379 | -0.527 | -0.066 | -0.296 | -0.263 | -0.284 | -0.623 | -0.57 | -0.453 | -0.411 | 0.431 | -0.836 | 0.0901 | -0.27 | -0.417 | -0.804 | -0.214 | -1.24 | 0.577 |
| CCTAGTTGTTCAAGGTCACACACGCTATAGGTAC | 4.9 | 4.93 | 4.85 | 4.17 | 1.95 | 4.26 | 2.64 | 3.12 | 1.55 | 2.55 | 1.86 | 2.8 | 2.46 | 1.22 | 4.99 | 4.73 | 3.83 | 5 | 4.94 | 4.12 |
| ATCGAAAGGGCGACGAGGTGAGTATACACCGTTT | 0.314 | 0.222 | -0.247 | 0.0783 | -0.352 | 0.902 | 0.873 | 0.152 | 0.164 | -0.136 | -0.129 | 0.9 | 0.582 | 0.302 | 0.304 | 0.264 | 0.172 | 0.542 | 0.176 | 1.74 |
| GCGACTGGGGTAAAGCAGGTTACCATAAGGTTGG | 0.315 | 0.949 | -0.396 | 0.852 | -0.819 | 1.66 | 0.941 | 1.19 | 0.0678 | 0.64 | 3.33 | 2.74 | -0.328 | -0.991 | -0.0118 | 0.651 | -0.238 | 0.955 | -0.412 | 0.44 |
| AGAATGAGGTTACCAAATATCAGGGAAACGCTTG | 1.57 | 2.74 | -0.144 | 1.81 | -0.351 | 3.3 | 2.58 | 2.84 | 1.07 | 2.04 | 4.3 | 3.78 | 1.63 | 0.617 | 0.301 | 1.05 | 0.00391 | 1.77 | -0.0256 | 2.1 |
| GCGACTGGGGTATCAGCAGGTTACCATAACTTAA | -0.215 | 0.488 | -0.233 | 0.757 | -0.459 | 0.871 | 0.146 | 0.0504 | -0.489 | -0.489 | 1.21 | 0.938 | -0.348 | -0.554 | 0.313 | -0.149 | -0.238 | 0.3 | -0.218 | 0.249 |
| CTGACTGGGGCATAAGGTTACCATAAGCCAGCCC | 0.671 | 2.05 | 0.0158 | 1.61 | -0.345 | 2.69 | 3.2 | 3.99 | 2.16 | 3.9 | 4.6 | 4.79 | 0.707 | -0.07 | 1.02 | 0.767 | -0.461 | 1.62 | -0.242 | 1.94 |
| ATCGAAAGGTCGACGAGATGAGTATACACCGTTT | 3.66 | 2.9 | 0.0102 | 2.41 | 0.483 | 4.04 | 2.7 | 2.66 | 1.14 | 1.85 | 0.534 | 1.36 | 1.43 | 1.08 | 1.2 | 2.24 | 0.2 | 2.77 | 0.514 | 3.79 |
| CCTAGTTGGTAAGGAGGTCACACACCGGATATGA | 3.14 | 3.17 | 1.87 | 3.13 | 0.74 | 4.19 | 3.16 | 3.39 | 1.34 | 2.68 | 1.63 | 4.06 | 0.9 | 0.468 | 2.82 | 3.83 | 1.4 | 4.14 | 1.52 | 3.04 |
| TCTTGTAGAGCAAGCAGGTTAAGAAAGCCTGAGT | -0.159 | -0.27 | -0.458 | -0.282 | -1.49 | 0.415 | -0.461 | 0.511 | 1.29 | 1.1 | 1.77 | 0.824 | -0.533 | -0.908 | -0.862 | -0.144 | -0.157 | -0.225 | -0.639 | -0.127 |
| TCGAGTAGGTTAGTGGCATTCAGAATGGCGTCGA | -0.429 | -0.347 | -0.383 | -0.122 | -1.05 | 0.197 | -0.294 | 0.534 | 0.972 | 0.858 | 2.03 | 1.11 | -1.08 | -0.671 | 0.509 | -0.288 | -0.134 | -0.0955 | -0.37 | 0.0922 |
| ACTATTAGTTGAGACGAGGGCTACCGATAGGTTG | -0.0056 | -0.0365 | -0.197 | -0.414 | 0.162 | -0.477 | 0.7 | -0.127 | 0.174 | 0.0258 | 0.458 | 0.0737 | 0.772 | 0.929 | -0.361 | -0.232 | -0.105 | -0.544 | 0.451 | 0.191 |
| TCTAGTTGGTCAAAGGTCACTCACTCGAAATGCG | 5.38 | 5.18 | 3.77 | 5.13 | 2.23 | 6.16 | 11.5 | 10 | 10.6 | 12.1 | 3.67 | 6.11 | 2.62 | 1.66 | 4.97 | 5.78 | 1.56 | 7.3 | 3.14 | 4.93 |
| AGTCAAAGTTCAGGACGAGGTAACCTAAAGCACG | 4.17 | 3.71 | 1.24 | 1.96 | 0.245 | 3.49 | 4.24 | 4.79 | 2.04 | 3.75 | -0.128 | 2.2 | 0.0369 | 0.548 | 2.47 | 2.74 | 1.53 | 2.96 | 0.958 | 4.23 |
